Cycloheximide cs: counter-screen hit for Shiga toxin inhibitors, cycloheximide; 12% of 300,000 active; cell reporter, cycloheximide protein synthesis inhibition counterscreen; max response, %; in the data active = max response mostly above about 13%, no sharp cut-off; inactive = mostly below about 14%; note: read at 38.3 µM for the half of the compounds with a filed dose; 0% is about no effect
LmPK inh: blocks Leishmania mexicana pyruvate kinase activity. Q27686. purified LmPK, Kinase-Glo ATP luminescence, 1 h. Potency, µM (highest dose often 57.5 µM), inactives show at the top dose activity change, negative = inhibition, hits mostly inhibitors. 0.37% of 290,000 active; note: potency is the fitted concentration of half-maximal effect; % is set by controls: 0 for no effect and ±100 for the full control effect
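Kinase-Glo luminescence read after 1 h RT reaction of 0.1 nM LmPK with 0.5 mM PEP and 0.1 mM ADP. Activity scaled between uninhibited and enzyme-free controls.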
Giardia FBPA inh: blocks Giardia fructose-bisphosphate aldolase activity | A8B2U2 | purified Giardia FBPA | Potency, µM (titrated, usually from 59.6 µM), inactives show top-dose activity, negative = inhibition, most hits filed as inhibitors | 0.71% of 290,000 active | AID 2451; note: potency is the fitted concentration of half-maximal effect; % is set by controls: 0 for no effect and ±100 for the full control effect; nearly all actives have a fitted effect of over 55% in size
Target sequence (A8B2U2 whole entry, looked up): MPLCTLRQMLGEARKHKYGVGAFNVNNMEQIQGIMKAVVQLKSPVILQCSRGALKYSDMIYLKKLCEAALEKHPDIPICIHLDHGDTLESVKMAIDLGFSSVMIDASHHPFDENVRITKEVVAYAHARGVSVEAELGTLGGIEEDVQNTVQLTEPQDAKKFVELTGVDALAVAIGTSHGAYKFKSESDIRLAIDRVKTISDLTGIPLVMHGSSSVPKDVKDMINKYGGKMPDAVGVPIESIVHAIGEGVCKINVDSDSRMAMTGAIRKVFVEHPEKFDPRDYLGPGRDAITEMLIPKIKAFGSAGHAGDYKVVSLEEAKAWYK
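Giardia FBPA (40 nM reagent) was preincubated 10 min at RT with compound (up to 57.5 uM final), then substrate plus GAPDH/TPI/NAD/arsenate coupling system with diaphorase/resazurin was added; resorufin fluorescence (525/598 nm) was read after 20 min.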
Sm TGR block: inhibitors of Schistosoma mansoni thioredoxin glutathione reductase; Q962Y6; purified TGR, DTNB reduction, TNB absorbance 405 nm; Potency, µM (highest dose often 114 µM), inactives show at the top dose activity change, negative = inhibition, hits mostly inhibitors; 3% of 360,000 active; AID 485364; note: potency is the fitted concentration of half-maximal effect; % is set by controls: 0 for no effect and ±100 for the full control effect; nearly all actives have a fitted effect of over 60% in size
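First, TGR (20 nM dispensed) and NADPH were mixed with compound. Second, a 15 min room-temperature incubation followed. Third, further NADPH and then DTNB were added to start the reaction. Finally, TNB absorbance was monitored kinetically.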
TbPYK inhibitor: blocks Trypanosoma brucei pyruvate kinase | TbPYK enzyme, Kinase-Glo Plus ATP luminescence, 45 min | 0.12% of 410,000 active | AID 624173 | Potency, µM (series often up to 76.8 µM), for inactives: top-dose activity, negative = inhibition, hits mostly inhibitors | Q57TT1; note: potency is the fitted concentration of half-maximal effect; % is set by controls: 0 for no effect and ±100 for the full control effect; nearly all actives have a fitted effect of over 50% in size
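Readout: single end-point luminescence (Kinase-Glo Plus, 10 min). Reaction conditions were TbPYK/substrate plus 130 uM ADP, 45 min at RT, pH 7.2 TEA buffer. No-enzyme wells served as controls, and data were normalized before concentration-response fitting.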
Shiga inhibitor: inhibitors of Shiga toxin in Vero cells | AID 2315 | inhibition, % at 38.7 µM | Vero cells, Shiga toxin protein synthesis inhibition reporter | 9.2% of 290,000 active; in the data active = inhibition mostly above about 28%, no sharp cut-off; inactive = mostly below about 43%; note: 0% is about no effect
Active calls of the source: *; [ ] = dose if it differs, or a comment. Shown is part of a subset that was picked to be rich in hits. Unless noted, calls come from the whole dose curve; as a rule, active = well fitted curve in the direction sought with a large enough effect; inconclusive = small, poorly fitted or top-dose-only effect, or another doubt; inactive = no such curve, though single readings can be large; an effect the other way counts as inactive or inconclusive.

Results for COc1ccccc1-c1coc2c(CN3CCOCC3)c(O)ccc2c1=O ?
Cycloheximide cs: -1; LmPK inh: -5%; Giardia FBPA inh: 9%; Sm TGR block: inconclusive; TbPYK inhibitor: 1%; Shiga inhibitor: 8

What do the screens show for `CCC(=O)Nc1c(C(=O)Nc2ccc3c(c2)OCCO3)oc2ccccc12`?
Cycloheximide cs: 41; LmPK inh: 5%; Giardia FBPA inh: -18%; Sm TGR block: -10%; TbPYK inhibitor: 0%; Shiga inhibitor: 88*

What do the screens show for `CC(C)(C)NC(=O)c1nc2ccccc2s1`?
Cycloheximide cs: 21*; LmPK inh: 6%; Giardia FBPA inh: -6%; Sm TGR block: 9%; TbPYK inhibitor: -7%; Shiga inhibitor: 47*

What do the screens show for `Cc1cccc(NC2=C(Cl)C(=O)OC2OC(=O)c2ccco2)c1` (centres undefined)?
Cycloheximide cs: 12; LmPK inh: -1%; Giardia FBPA inh: 0%; Sm TGR block: 14µM*; TbPYK inhibitor: 2%; Shiga inhibitor: 9

How did CCN1CCN(C(=O)c2ccc(CSc3ccc(C)cc3)cc2)CC1 do in these assays?
Cycloheximide cs: 13; LmPK inh: 0%; Giardia FBPA inh: -5%; Sm TGR block: 9%; TbPYK inhibitor: -7%; Shiga inhibitor: 25

Results for Cn1cccc1C(=O)N1CCC[C@@]2(CCN(c3ccncc3)C2)C1 ?
Giardia FBPA inh: 6%; TbPYK inhibitor: 1%

How did CC(C)(C)C(=O)Nc1nc2cc3c(cc2s1)OCO3 do in these assays?
Cycloheximide cs: 37*; LmPK inh: 9%; Giardia FBPA inh: 1%; Sm TGR block: 3%; TbPYK inhibitor: -1%; Shiga inhibitor: 71*

What do the screens show for `Cc1ccc(CSCC(=O)N(C)CC(=O)Nc2ccc(Cl)c(Cl)c2)cc1`?
Sm TGR block: -1%; TbPYK inhibitor: 0%

How did COc1cccc(-c2nnc(-c3ccc(C(F)(F)F)cc3)o2)c1OC do in these assays?
Cycloheximide cs: 21*; LmPK inh: 3%; Giardia FBPA inh: -4%; Sm TGR block: -20%; TbPYK inhibitor: -7%; Shiga inhibitor: 26

What do the screens show for `O=C1c2oc3ccccc3c(=O)c2C(c2cccc(O)c2)N1CCCN1CCOCC1` (centres undefined)?
Cycloheximide cs: -3; LmPK inh: 10%; Giardia FBPA inh: -4%; Sm TGR block: 40µM*; TbPYK inhibitor: -14%; Shiga inhibitor: 9

What do the screens show for `COc1ccc(C(=O)/C=C/C(=O)N(CC(=O)NC2CCCCC2)CC2CCCO2)c(O)c1` (centres undefined)?
Cycloheximide cs: -7; LmPK inh: -25%; Giardia FBPA inh: -5%; Sm TGR block: 1.3µM*; TbPYK inhibitor: inconclusive; Shiga inhibitor: -14

How did CN(C)CCn1nnnc1SCC1=C(C(=O)O)N2C(=O)[C@@H](NC(=O)Cc3csc(N)n3)[C@H]2SC1 do in these assays?
Sm TGR block: 32µM*; TbPYK inhibitor: 3%

How did CC(C)CCN1C(=O)c2ccc(C(=O)OCC(=O)N(CC(C)C)C3CCS(=O)(=O)C3)cc2C1=O (centres undefined) do in these assays?
TbPYK inhibitor: 5%

Results for Fc1ccc(CSc2nsc(SCc3ccc(F)cc3)n2)cc1 ?
Cycloheximide cs: 11; LmPK inh: 1%; Giardia FBPA inh: 1%; Sm TGR block: -1%; TbPYK inhibitor: -9%; Shiga inhibitor: -41

Results for Cc1ccc(CC(=O)Nc2nc3ccccc3s2)cc1 ?
Cycloheximide cs: 40*; LmPK inh: 0%; Giardia FBPA inh: -1%; Sm TGR block: 9%; TbPYK inhibitor: 0%; Shiga inhibitor: 174*

Results for Cc1ccc(Nc2nc(N)nc(CN3CCCCCC3)n2)c(C)c1 ?
Cycloheximide cs: -3; LmPK inh: 2%; Giardia FBPA inh: -17%; Sm TGR block: inconclusive; TbPYK inhibitor: -2%; Shiga inhibitor: -7

Results for CCOC(=O)C1CCN(c2nc3cc(OC)ccc3cc2C#N)CC1 ?
Cycloheximide cs: 4; LmPK inh: -3%; Giardia FBPA inh: -29%; Sm TGR block: -10%; TbPYK inhibitor: 6%; Shiga inhibitor: 20

What do the screens show for `O=C(c1cnn(C(=O)c2ccco2)c1)c1cc(F)ccc1O`?
TbPYK inhibitor: 2%

What do the screens show for `NNC(=S)Nc1ccc(Cl)cc1`?
Cycloheximide cs: -3; LmPK inh: -3%; Giardia FBPA inh: inconclusive; Sm TGR block: -36%; TbPYK inhibitor: -10%; Shiga inhibitor: 21

What do the screens show for `C=CCN1CC(O)=C(c2nc3ccccc3[nH]2)C1=N`?
Cycloheximide cs: 56*; LmPK inh: -4%; Giardia FBPA inh: -8%; Sm TGR block: 1%; TbPYK inhibitor: -3%; Shiga inhibitor: 128*

How did Cc1ccc(/C=N/n2c(-c3cccnc3)n[nH]c2=S)o1 do in these assays?
Cycloheximide cs: 7; LmPK inh: 13%; Giardia FBPA inh: -26%; Sm TGR block: 28µM*; TbPYK inhibitor: inconclusive; Shiga inhibitor: 24

How did Cc1ccc(C)c(CN2C(=O)c3ccccc3S(=O)c3ccc(C(=O)NCc4ccccc4)cc32)c1 (centres undefined) do in these assays?
Sm TGR block: 7%; TbPYK inhibitor: 3%

How did O=S(=O)(c1ccccc1)c1nc(-c2ccco2)oc1Nc1ccccc1 do in these assays?
Cycloheximide cs: 25*; LmPK inh: 1%; Giardia FBPA inh: 2%; Sm TGR block: 0%; TbPYK inhibitor: -9%; Shiga inhibitor: 90*

What do the screens show for `COc1ccc(C2C(C#N)=C(N)N3C(=C2C#N)Sc2ccccc23)cc1` (centres undefined)?
Cycloheximide cs: 20*; LmPK inh: -1%; Giardia FBPA inh: -2%; Sm TGR block: -15%; Shiga inhibitor: 43

How did CCOC(=O)c1[nH]c2c(c1Cc1ccccc1)C(=O)CC(c1ccc(Cl)cc1)C2 (centres undefined) do in these assays?
Sm TGR block: 3%; TbPYK inhibitor: -6%

How did O=c1cc(-c2ccccc2Cl)oc2c([N+](=O)[O-])ccc(O)c12 do in these assays?
Cycloheximide cs: -6; Giardia FBPA inh: -1%[89.2 µM]; Shiga inhibitor: inactive

How did Cc1csc(NC(=O)CSc2nnc(-c3ccccc3)o2)n1 do in these assays?
Cycloheximide cs: 28*; LmPK inh: 10%; Giardia FBPA inh: 0%; Sm TGR block: 0%; TbPYK inhibitor: -13%; Shiga inhibitor: 52*

How did CC1CCCCC1NC(=O)c1cc(Cl)nc2ccccc12 (centres undefined) do in these assays?
TbPYK inhibitor: 0%

Results for Cc1cc(C)cc(SCc2noc(C(=O)NCCC(C)C)c2C(=O)NCCC(C)C)c1 ?
TbPYK inhibitor: 1%

Bioassay records: PubChem, National Center for Advancing Translational Sciences (NCATS)
